Test results published in the supplement of paper PMC11732987, “Enantioselective OTUD7B fragment discovery through chemoproteomics screening and high-throughput optimisation” (Communications Chemistry, 2025).

How the values were obtained:
Experiment in all cases: log2 ratio of Biotin-Ahx-Ub-VS probe labelling (fragment/DMSO); higher = less target engagement (more negative = stronger competition), active = hit call of the paper (q ≤ 0.05, log2 ratio ≤ -1)
Details in all cases: compound concentration: 200 uM; treatment time: 3 h
OTUD6B = biological target: T1, OTUD6B (UniProt Q8N6M0)
T1 sequence (whole entry): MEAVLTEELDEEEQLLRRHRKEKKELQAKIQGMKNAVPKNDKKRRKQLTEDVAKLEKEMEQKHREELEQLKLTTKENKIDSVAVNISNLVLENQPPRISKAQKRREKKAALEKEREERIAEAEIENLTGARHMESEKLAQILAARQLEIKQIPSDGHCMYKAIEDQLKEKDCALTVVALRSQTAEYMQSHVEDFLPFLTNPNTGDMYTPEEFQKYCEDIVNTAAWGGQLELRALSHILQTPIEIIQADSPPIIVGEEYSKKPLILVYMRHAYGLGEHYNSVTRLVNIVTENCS
In short: (§1)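 Average log2 ratios of fragment over vehicle were obtained by unpaired t-test from global-median-normalised Spectronaut label-free quantities. Proteins with ≥2 unique peptides were included. HEK293T lysate (495 µg per sample) was treated in triplicate with fragment at 200 µM or vehicle for 3 h, then with Biotin-Ahx-Ub-VS at 0.5 µM final for 1 h, and labelled DUBs were NeutrAvidin-enriched and run by diaPASEF LC-MS/MS.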

OTUD7B = biological target: T2, OTUD7B (UniProt Q6GQQ9)
T2 sequence (whole entry): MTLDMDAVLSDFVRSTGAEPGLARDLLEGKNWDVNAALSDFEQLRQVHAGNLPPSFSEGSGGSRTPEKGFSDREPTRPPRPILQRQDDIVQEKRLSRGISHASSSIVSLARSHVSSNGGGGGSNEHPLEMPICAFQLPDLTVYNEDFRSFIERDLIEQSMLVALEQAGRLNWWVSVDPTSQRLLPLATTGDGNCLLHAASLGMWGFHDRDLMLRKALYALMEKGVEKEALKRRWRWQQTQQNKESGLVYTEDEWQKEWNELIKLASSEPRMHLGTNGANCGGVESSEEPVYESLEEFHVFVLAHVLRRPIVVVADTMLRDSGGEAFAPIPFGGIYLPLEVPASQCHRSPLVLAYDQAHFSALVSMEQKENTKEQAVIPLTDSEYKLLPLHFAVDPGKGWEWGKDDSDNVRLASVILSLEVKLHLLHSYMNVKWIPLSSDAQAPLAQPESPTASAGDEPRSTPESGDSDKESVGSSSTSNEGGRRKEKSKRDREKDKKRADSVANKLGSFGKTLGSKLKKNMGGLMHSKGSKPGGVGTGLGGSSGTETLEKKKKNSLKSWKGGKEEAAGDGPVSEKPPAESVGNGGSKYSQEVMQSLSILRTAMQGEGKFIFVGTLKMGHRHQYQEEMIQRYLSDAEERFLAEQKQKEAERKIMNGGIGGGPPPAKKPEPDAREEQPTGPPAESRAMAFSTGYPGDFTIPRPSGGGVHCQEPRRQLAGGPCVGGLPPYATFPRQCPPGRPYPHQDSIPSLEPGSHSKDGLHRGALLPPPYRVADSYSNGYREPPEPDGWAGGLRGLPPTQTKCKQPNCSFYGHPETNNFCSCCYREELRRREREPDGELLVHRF
In short: as §1

PRPF8 = PRPF8 (UniProt Q6P2Q9)
In short: as §1

PSMD7 = biological target: T3, PSMD7 (UniProt P51665)
T3 sequence (whole entry): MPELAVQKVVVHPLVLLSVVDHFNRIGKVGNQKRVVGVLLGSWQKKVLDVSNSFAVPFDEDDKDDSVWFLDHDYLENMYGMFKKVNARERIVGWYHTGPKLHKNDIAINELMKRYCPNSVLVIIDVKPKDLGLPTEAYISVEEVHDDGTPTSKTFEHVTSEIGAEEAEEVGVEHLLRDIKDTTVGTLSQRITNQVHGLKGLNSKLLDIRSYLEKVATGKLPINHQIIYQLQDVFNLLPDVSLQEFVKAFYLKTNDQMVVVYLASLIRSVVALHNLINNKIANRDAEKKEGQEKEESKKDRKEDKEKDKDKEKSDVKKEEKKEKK
In short: as §1

UCHL1 = UCHL1 (UniProt P09936)
UCHL1, sequence (P09936 whole entry, looked up): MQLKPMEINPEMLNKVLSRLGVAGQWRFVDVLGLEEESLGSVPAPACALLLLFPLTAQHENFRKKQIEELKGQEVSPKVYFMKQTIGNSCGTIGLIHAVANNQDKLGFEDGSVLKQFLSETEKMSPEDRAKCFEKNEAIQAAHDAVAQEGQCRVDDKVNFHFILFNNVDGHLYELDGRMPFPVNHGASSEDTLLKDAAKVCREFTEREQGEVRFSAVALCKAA
In short: as §1

UCHL3 = biological target: T4, UCHL3 (UniProt P15374)
T4 sequence (whole entry): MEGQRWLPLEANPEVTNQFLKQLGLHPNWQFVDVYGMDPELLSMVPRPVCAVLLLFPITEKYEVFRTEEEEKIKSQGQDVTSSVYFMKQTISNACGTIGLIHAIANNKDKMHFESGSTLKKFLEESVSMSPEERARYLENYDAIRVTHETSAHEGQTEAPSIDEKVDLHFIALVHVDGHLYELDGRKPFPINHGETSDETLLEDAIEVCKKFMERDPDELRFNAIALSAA
In short: as §1

UCHL5 = biological target: T5, UCHL5 (UniProt Q9Y5K5)
T5 sequence (whole entry): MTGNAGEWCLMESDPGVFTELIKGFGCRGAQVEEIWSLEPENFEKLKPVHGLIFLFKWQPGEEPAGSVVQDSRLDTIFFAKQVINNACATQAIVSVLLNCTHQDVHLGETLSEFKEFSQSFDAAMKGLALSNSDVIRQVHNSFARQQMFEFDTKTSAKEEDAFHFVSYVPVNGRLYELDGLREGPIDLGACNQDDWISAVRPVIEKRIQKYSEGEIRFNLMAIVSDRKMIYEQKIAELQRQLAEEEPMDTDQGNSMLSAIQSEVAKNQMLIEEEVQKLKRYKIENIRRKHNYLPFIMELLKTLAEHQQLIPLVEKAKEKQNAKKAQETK
In short: as §1

USP10 = USP10 (UniProt Q14694)
USP10, sequence (Q14694 whole entry): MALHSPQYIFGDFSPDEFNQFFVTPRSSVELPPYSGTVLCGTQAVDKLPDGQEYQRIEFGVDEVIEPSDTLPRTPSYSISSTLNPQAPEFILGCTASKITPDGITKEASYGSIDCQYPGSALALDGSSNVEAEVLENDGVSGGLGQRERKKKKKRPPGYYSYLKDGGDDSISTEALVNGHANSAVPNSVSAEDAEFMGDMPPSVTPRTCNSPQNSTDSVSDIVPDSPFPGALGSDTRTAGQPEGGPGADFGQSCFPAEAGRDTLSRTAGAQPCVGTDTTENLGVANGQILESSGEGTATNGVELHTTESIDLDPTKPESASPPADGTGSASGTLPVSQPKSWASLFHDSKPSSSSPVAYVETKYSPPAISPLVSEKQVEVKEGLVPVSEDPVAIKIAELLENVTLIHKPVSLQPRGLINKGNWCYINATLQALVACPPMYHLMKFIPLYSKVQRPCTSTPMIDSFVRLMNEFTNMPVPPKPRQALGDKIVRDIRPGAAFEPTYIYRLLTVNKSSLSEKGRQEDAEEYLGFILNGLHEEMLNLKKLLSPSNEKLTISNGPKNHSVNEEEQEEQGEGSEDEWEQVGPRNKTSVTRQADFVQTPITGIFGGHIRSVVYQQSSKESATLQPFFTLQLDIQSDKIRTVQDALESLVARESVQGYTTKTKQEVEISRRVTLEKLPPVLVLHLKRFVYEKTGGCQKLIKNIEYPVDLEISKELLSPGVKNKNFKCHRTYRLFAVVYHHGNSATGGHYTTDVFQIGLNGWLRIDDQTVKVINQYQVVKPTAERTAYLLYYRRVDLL
In short: as §1

USP15 = biological target: T6, USP15 (UniProt Q9Y4E8)
T6 sequence (whole entry): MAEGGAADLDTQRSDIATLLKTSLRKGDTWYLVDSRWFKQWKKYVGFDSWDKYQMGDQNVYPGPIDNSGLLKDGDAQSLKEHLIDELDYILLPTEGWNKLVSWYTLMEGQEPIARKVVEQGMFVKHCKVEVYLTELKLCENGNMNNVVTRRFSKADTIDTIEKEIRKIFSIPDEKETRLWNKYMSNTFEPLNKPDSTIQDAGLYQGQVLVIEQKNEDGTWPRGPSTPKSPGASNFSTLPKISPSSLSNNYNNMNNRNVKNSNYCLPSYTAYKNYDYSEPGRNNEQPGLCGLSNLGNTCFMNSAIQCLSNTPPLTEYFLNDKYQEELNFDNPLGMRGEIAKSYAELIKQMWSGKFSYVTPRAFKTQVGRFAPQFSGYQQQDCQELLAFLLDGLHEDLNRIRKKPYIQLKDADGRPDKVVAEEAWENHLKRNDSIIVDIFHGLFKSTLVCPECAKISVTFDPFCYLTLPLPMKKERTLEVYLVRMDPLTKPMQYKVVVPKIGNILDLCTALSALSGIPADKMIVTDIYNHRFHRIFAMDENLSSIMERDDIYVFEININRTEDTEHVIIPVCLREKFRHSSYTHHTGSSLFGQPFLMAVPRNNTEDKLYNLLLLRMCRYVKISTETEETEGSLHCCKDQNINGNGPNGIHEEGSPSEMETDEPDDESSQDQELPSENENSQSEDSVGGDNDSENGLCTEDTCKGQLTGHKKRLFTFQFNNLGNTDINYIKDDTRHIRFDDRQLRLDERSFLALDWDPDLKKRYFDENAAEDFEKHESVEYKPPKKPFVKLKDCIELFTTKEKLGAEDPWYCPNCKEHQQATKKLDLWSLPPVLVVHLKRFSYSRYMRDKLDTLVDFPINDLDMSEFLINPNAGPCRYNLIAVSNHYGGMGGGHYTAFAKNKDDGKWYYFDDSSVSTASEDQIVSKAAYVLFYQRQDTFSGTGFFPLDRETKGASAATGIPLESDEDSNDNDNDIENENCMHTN
In short: as §1

USP16 = USP16 (UniProt Q9Y5T5)
USP16, sequence (Q9Y5T5 whole entry, looked up): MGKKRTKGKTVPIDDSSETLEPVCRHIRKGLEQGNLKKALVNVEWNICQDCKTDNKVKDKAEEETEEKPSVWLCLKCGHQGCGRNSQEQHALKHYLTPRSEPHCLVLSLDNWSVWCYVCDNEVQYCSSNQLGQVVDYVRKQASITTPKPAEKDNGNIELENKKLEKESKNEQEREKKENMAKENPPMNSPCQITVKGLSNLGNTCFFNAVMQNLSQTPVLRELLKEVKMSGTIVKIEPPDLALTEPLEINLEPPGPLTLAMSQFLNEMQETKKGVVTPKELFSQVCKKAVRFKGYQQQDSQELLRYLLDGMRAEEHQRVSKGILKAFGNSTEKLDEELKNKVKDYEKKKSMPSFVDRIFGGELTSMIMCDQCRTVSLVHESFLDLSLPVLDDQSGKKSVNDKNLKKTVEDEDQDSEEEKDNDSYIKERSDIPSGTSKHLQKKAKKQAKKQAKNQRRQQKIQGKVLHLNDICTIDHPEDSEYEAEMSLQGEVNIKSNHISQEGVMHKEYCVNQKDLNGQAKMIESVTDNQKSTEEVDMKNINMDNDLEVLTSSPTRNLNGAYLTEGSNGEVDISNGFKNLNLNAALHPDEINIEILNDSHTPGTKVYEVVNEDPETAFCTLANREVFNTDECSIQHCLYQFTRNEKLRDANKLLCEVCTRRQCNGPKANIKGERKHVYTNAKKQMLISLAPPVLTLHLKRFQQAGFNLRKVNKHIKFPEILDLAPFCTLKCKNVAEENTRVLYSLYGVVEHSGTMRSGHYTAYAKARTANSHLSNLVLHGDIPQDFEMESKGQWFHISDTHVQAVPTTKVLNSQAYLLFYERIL
In short: as §1

Measured: log2 ratio of Biotin-Ahx-Ub-VS probe labelling

O=C(CCl)NCC(=O)N1CCCC1
active: UCHL1 -1.42
inactive: OTUD6B -0.139 | OTUD7B -0.187 | PRPF8 -0.0276 | PSMD7 -0.18 | UCHL3 0.0513 | UCHL5 -0.323 | USP10 -0.0856 | USP15 -0.0663 | USP16 0.0192
